Most compounds without a hit are left out; they make up all but 4.3% or so of the library.
Autofluor counter: compound fluorescence in toxin protease inhibitor counterscreen; compound autofluorescence counterscreen, microsphere flow cytometry; hits give high values; fluorescence intensity (test concentration not listed); 360,000 compounds, 3.1% hits; AID 624483; in the data active = fluorescence intensity above about 16000; inconclusive = no clear call, values can overlap the other calls
PfHsp40 rescue: restores yeast growth despite PfHsp40 toxicity; S. cerevisiae expressing PfHsp40, growth rescue, ATP luminescence; growth rescue, % at 12.5 µM; 340,000 compounds, 0.68% hits; in the data active = growth rescue above about 28%, passing the limit was not always enough; inconclusive = no clear call, values can overlap the other calls;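 also: yeast W303a lacking pdr1 and pdr3 grown in galactose medium; growth measured after three days at 30 °C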
MazF activator: increases E. coli MazEF RNase cleavage of RNA | activation, % at 20 µM | 350,000 compounds, 0.32% hits | P0AE70 | FAM/BHQ RNA-DNA oligo cleavage fluorescence, 5 h | AID 504720; in the data active = activation above about 50%
BoNT F protease: blocks Botulinum neurotoxin F light chain protease; Multiplex microsphere protease cleavage assay, flow cytometry; inhibition, % at 10 µM; 360,000 compounds, 0.22% hits; in the data active = inhibition above about 35%, passing the limit was not always enough; inconclusive = no clear call, values can overlap the other calls
Anthrax LF inh2: inhibitors of Bacillus anthracis lethal factor protease. P15917. multiplex microsphere protease cleavage assay, LF. inhibition, % at 10 µM. 360,000 compounds, 0.12% hits
BoNT-A LC inh2: BoNT A light chain protease inhibition. AID 588499. multiplex microsphere protease substrate cleavage, flow cytometry. 360,000 compounds, 0.17% hits. inhibition, % at 10 µM
Numbers stand for hits; 0 = inactive; ? = inconclusive; - = not tested or not shown. Rule as the data show it, unless noted: active = inhibition above about 30%; inconclusive = no clear call, values can overlap the other calls; inactive = below that.

SMILES	Autofluor counter	PfHsp40 rescue	MazF activator	BoNT F protease	Anthrax LF inh2	BoNT-A LC inh2
COc1ccc(NC(=O)c2oc3ccccc3c2NC(=O)c2ccco2)cc1	21689	0	0	0	0	0
CC(C)c1ccc(NC(=O)C2C3C=CC4(O3)C2C(=O)N(CCCN2CCOCC2)C4C(=O)NC2CCCCC2)cc1 (stereo not drawn)	0	0	0	0	0	0
CC(C)(C)OC(=O)N(CCc1ccccc1)Cc1cccc(OCc2cccc(NC(=O)C3CC3)c2)c1	0	0	0	0	0	0
Cn1c(SC/C=C/c2ccccc2)nnc1-c1cccs1	?	0	0	0	0	0
C=CC(=O)N=c1sc2ccccc2n1-c1ccccc1	0	0	0	0	0	0
O=C(CSc1nc2ccccc2c(=O)n1Cc1ccco1)N1CCCCCC1	21631	0	0	0	0	?
O=C(CCN1CCCCC1)c1ccccc1	16441	0	0	0	0	?
COCCNC(=O)CSc1nc2ccccc2c(=O)n1-c1cccc(OC)c1	21564	0	0	0	0	0
Oc1ccccc1-c1nc(NCc2ccccc2)c2ccccc2n1	0	0	63	0	0	0
Cn1c(=O)n(CC(=O)NCc2cccnc2)c2ccccc21	24061	0	0	0	0	0
O=C(Cn1ccc2ccccc2c1=O)NCCC(=O)Nc1ccc2c(c1)OCCO2	20380	0	0	0	0	?
COc1ccc(CN(CC2CCCO2)C(=O)CN2C(=O)C(C)Oc3ccc(C)cc32)cc1OC (stereo not drawn)	0	0	0	0	0	0
CC(C)(C)C1CCc2onc(C(=O)Nc3cccnc3)c2C1 (stereo not drawn)	0	0	0	0	0	0
O=C(Nc1ccc(Cl)cc1Cl)NC1CCN(S(=O)(=O)c2ccc(F)cc2)CC1	0	0	101	0	0	0
Cc1cc(C)c2c(C)nn(C3CCCCC3)c2n1	16323	0	0	0	0	?
CCOC(=O)c1c(C)[nH]c(C(=O)COC(=O)c2ccccn2)c1C	19471	0	0	0	0	0
CCOC(=O)N(CC)c1ccc(C(O)(C(=O)OCC)C(F)(F)F)cc1 (stereo not drawn)	0	0	0	0	0	0
N#Cc1c(-c2ccc(F)cc2)nc2n(c1=O)CCS2	22077	0	0	0	0	0
CC(C)(C)C(O)C(Oc1ccc(Cl)cc1)n1cncn1 (stereo not drawn)	0	141.4	0	0	0	0
Cc1cc(O)cc2c1C1CCC3(C)C(=O)CCC3C1C=C2 (stereo not drawn)	0	0	0	0	0	0
O=C(NCc1ccc2c(c1)OCO2)c1ccc(-n2cnnn2)cc1	16294	0	0	0	0	?
O=C(COC(=O)c1ccc([N+](=O)[O-])o1)NCCCc1ccccc1	0	45.3	0	0	0	0
COc1cc(C2=NOC(C(=O)NCc3ccc(F)cc3)C2)cc(OC)c1OC (stereo not drawn)	17938	0	0	0	0	0
Cc1ccccc1OCC(=O)N1N=C(C(F)(F)F)CC1(O)C(C)(C)C (stereo not drawn)	0	0	0	0	0	0
Cc1c(NC(=O)c2nn(CC(C)C)c(=O)c3ccccc23)c(=O)n(-c2ccccc2)n1C	-	0	0	-	-	-
SMILES	Autofluor counter	PfHsp40 rescue	MazF activator	BoNT F protease	Anthrax LF inh2	BoNT-A LC inh2
Cc1nn(-c2ccccc2)c(C)c1/C=N/NC(=O)c1cc(-c2ccc(Br)s2)[nH]n1	21752	0	0	0	0	0
COc1ccc(NC(C)C(=O)N/N=C/c2ccccc2OCc2cccc(Br)c2)cc1 (stereo not drawn)	0	0	0	0	0	0
CC1(C)Cc2ccccc2-c2nnc(-c3ccccn3)n21	20079	0	0	0	0	0
COc1ccc(CN(C(=O)c2snc(C(N)=O)c2N)C(C(=O)NC(C)(C)C)c2ccco2)cc1 (stereo not drawn)	21460	0	0	0	0	0
O=C(O)CNC(=O)c1ccc(S(=O)(=O)N2CCOCC2)cc1	20309	0	0	0	0	0
COc1cc(C=C(C(C)=O)C(C)=O)ccc1O	0	0	0	0	0	0
CC(Oc1cccc2ccccc12)C(=O)N/N=C/c1cccnc1 (stereo not drawn)	0	0	0	0	0	0
CC(C)c1ccc(-c2nnn(CCC#N)n2)cc1	0	0	0	0	0	0

Screening data as filed in PubChem BioAssay.
